Assay outcomes deposited in PubChem BioAssay by National Center for Advancing Translational Sciences (NCATS).
This is a sample that favours compounds with a hit; in the whole collection about 21% have one here.
Shiga inhibitor: blocks Shiga toxin action in Vero cells; Vero cells, Shiga toxin protein synthesis inhibition reporter; inhibition, % at 38.7 µM; hit rate 9.2% among 290,000; in the data active means inhibition mostly above about 28%, no sharp cut-off; inactive means mostly below about 43%; further: 0% is about no effect
Cycloheximide cs: affects cycloheximide protein synthesis inhibition readout, counter-screen; AID 2314; hit rate 12% among 300,000; max response, %; cell reporter, cycloheximide protein synthesis inhibition counterscreen; in the data active means max response mostly above about 13%, no sharp cut-off; inactive means mostly below about 14%; further: read at 38.3 µM for the half of the compounds with a filed dose; 0% is about no effect
Pf growth 48h: P. falciparum growth inhibition at 48 hours (one generation) | P. falciparum luciferase growth in erythrocytes, 48 h | Potency, µM (titrated, usually from 28.7 µM), for the others: at the top dose activity change, negative = inhibition, hits mostly inhibitors | hit rate 5.9% among 310,000 | AID 504832; further: potency means the concentration at half of the fitted maximal effect; on the % scale 0 is the no-effect control and ±100 the full control effect
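Read-out is firefly luciferase luminescence from an integrated reporter in P. falciparum, so falling signal marks reduced parasite growth. Infected erythrocytes were at 2% hematocrit and 0.1% parasitemia (final) in Albumax-supplemented RPMI 1640.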
HCV inhibitor: HCV inhibition | AID 651820 | Huh7.5.1 HCVcc-Cre infection, luciferase reporter, 44 h | hit rate 3.4% among 340,000 | Potency, µM (titrated, usually from 41.8 µM), for the others: top-dose activity change, negative = inhibition, usual class: inhibitors; further: potency means the concentration at half of the fitted maximal effect; on the % scale 0 is the no-effect control and ±100 the full control effect
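After 44 h co-culture of compound, cells and HCVcc-Cre (~0.5 moi), substrate is added for 15 min at room temperature and luciferase measured over 15 sec. Cells were seeded at 1,000/well and pre-cultured 4 h.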
Pf growth 96h: P. falciparum growth inhibition at 96 hour, primary screen for plastid delayed-death inhibitors; P. falciparum luciferase reporter growth, 96 h; Potency, µM (top dose mostly 28.7 µM), inactives show top-dose activity change, negative = inhibition, actives largely listed as inhibitors; hit rate 6.9% among 320,000; AID 504834; further: potency means the concentration at half of the fitted maximal effect; on the % scale 0 is the no-effect control and ±100 the full control effect
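96 h incubation, 37 C, 5% CO2, of luciferase-reporter P. falciparum-infected RBCs (2% hematocrit, 0.05% parasitemia final) with test compounds; endpoint luminescence.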
HCMV antiviral: inhibitors of human cytomegalovirus; activity change, negative = inhibition, % at 57.5 µM; HFF cells, HCMV-luciferase reporter, 72 h; active compounds read low; hit rate 4.5% among 410,000; in the data active means activity change below about -60%; inconclusive means no clear call, values can overlap the other calls; inactive means above about -39%; further: on the % scale 0 is the no-effect control and ±100 the full control effect
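After 16 h attachment at 37C, HFF cells received test compound and HCMV-luciferase (1 PFU/cell); reporter luminescence read 72 h later, data normalized against buffer-only and known inhibitor Salinomycin.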
HCV inh confirm: HCV inhibition, cherry-pick confirmation; HCVcc-Cre infectious virus cell assay, luciferase, inhibition; Potency, µM (highest dose often 41.8 µM), without a hit: at the highest dose activity, negative = inhibition, actives largely listed as inhibitors; shares compounds with HCV inhibitor; hit rate 78% among 640; further: potency means the concentration at half of the fitted maximal effect; nearly all actives have a fitted effect of over 80% in size
HCV host tox: counter-screen for HCV inhibitors: host cell cytotoxicity | HCV host cell line cytotoxicity counterscreen | hit rate 22% among 640 | shares compounds with HCV inhibitor | Potency, µM (series often up to 41.8 µM), for the others: at the top dose activity change, negative = cytotoxicity, most hits filed as inhibitors;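 further: potency means the concentration at half of the fitted maximal effect; 44 h compound exposure; on the % scale 0 is the no-effect control and ±100 the full control effect; nearly all actives have a fitted effect of over 55% in size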
Starred values were filed as active, the others as inactive; i = inactive; ? = inconclusive; . = no result shown; ! = not confirmed by another sample. Unless noted, the call rests on the fitted dose curve; in most records, active means well fitted curve in the direction sought with a large enough effect; inconclusive means small, poorly fitted or top-dose-only effect, or another doubt; inactive means no such curve, though single readings can be large; an effect the other way counts as inactive or inconclusive.

SMILES | Shiga inhibitor | Cycloheximide cs | Pf growth 48h | HCV inhibitor | Pf growth 96h | HCMV antiviral | HCV inh confirm | HCV host tox
CCN(C(=O)c1ccc2c(c1)OCO2)C12CC3CC(CC(C3)C1)C2 | . | . | . | -16% | . | -38 | . | .
Nc1nnc2cc(Cl)ccc2n1 | . | . | . | 12% | . | 42 | . | .
CCOc1cc(/C=C/C(=O)Nc2ccc(C(=O)NCCN(CC)CC)cc2)ccc1OCC(C)C | -3 | 6 | 2.6µM* | 3.2µM* | 0.52µM* | -114* | 16µM* | 35µM*
CC1(c2ccc(OCC#N)cc2)C=C(c2ccc(OCC#N)cc2)n2nc(C(F)(F)F)nc2N1 (stereo not given) | 9 | -2 | 9.3µM* | 8.9µM* | 7.4µM* | -69* | 22µM* | 35%
O=C(CSc1ccc(-c2ccc(F)cc2)nn1)N1CCN(c2ccccc2)CC1 | -5 | -4 | 16% | 5% | -30% | -12 | . | .
COc1ccc(-n2c(SCc3ccc(C#N)cc3)nnc2-c2ccccn2)cc1 | -11 | 1 | ? | -3% | ? | -7 | . | .
Cc1ccc(C)c(NC(=O)CCc2c(C)nn(-c3ccc(N4CCCC4)nn3)c2C)c1 | . | . | . | . | . | -14 | . | .
O=C(Nc1ccc(S(=O)(=O)N2CCCC2)cc1)c1ccc(CN2CCc3ccccc3C2)cc1 | 3 | -2 | ? | 7.1µM* | -10% | . | 0.63µM* | 1µM*
COc1ccc(-n2c(SCC(=O)NCc3ccco3)nc3sc4c(c3c2=O)CCN(C)C4)cc1 | 22 | 20 | ? | -12% | ? | -5 | . | .
COc1cc(NC(C)CCCN)c2ncccc2c1Oc1ccccc1 (stereo not given) | -5 | -4 | ? | 7.9µM* | 2.1µM* | 11 | 20µM* | -18%
Cc1cc(C)nc(CCNC(=O)c2cc(COc3ccc(F)cc3F)on2)n1 | -8 | -4 | -5% | -3% | 32% | -18 | . | .
COC(=O)Cc1nnn2c1[C@H](C)[C@H](c1ccccc1Br)OC[C@@H]2c1ccccc1 | . | . | . | . | . | -21 | . | .
O=C(NC(Nc1ncc(S(=O)(=O)c2ccc([N+](=O)[O-])cc2)s1)(C(F)(F)F)C(F)(F)F)c1ccc(Cl)cc1 | -11 | 8 | 9.3µM* | 4.5µM* | . | -96* | 4.4µM* | 7.9µM*
COc1ccc(/C=N\NC(=O)c2ccccc2Br)cc1COc1c(F)c(F)cc(F)c1F | -11 | -2 | 35% | 5µM* | 11% | -81* | 4.4µM* | 22µM*
CC(=O)Nc1ccc(Nc2cc(C(C)C)nc3c(-c4ccccc4)c(C)nn23)cc1 | 18 | 7 | ? | 2.5µM* | 13µM* | ? | 14µM* | -17%
COc1ccc(-c2cc(-c3ccccc3)c(C#N)c(SCC(=O)Nc3ncc(C)s3)n2)cc1 | -3 | -3 | 13µM* | 4.5µM* | -13% | -12 | 20µM* | 9%
CCN1[C@@H]2c3cccc(=O)n3C[C@H]1[C@H](CO)[C@H]2C(=O)OC | . | . | . | . | . | -5 | . | .
CSc1nc2nc(C)cc(-c3ccccc3)n2n1 | -1 | -1 | 13% | 7.9µM* | . | -26 | ? | 15%
CC(C)c1cnc2c(c1SCc1cccc(C(F)(F)F)c1)c(=O)n(C)c(=O)n2C | . | . | . | . | . | -38 | . | .
O=C(Nc1nnc(SCC(=O)N2CCCCC2)s1)c1ccc(F)cc1F | 21 | 2 | 25% | -2% | 8% | 26 | . | .
COc1cc(-c2n[nH]c3ccnc(-c4ccccc4)c23)cc(OC)c1OC | . | . | . | . | . | -8 | . | .
COc1ccccc1Cc1nc2ccccc2nc1SCC(=O)Nc1cccc(Cl)c1C | . | . | . | . | . | 20 | . | .
O=C(CN1CCOCC1)N/N=C/c1c(O)ccc2ccccc12 | . | -2 | ? | ? | 1% | 48 | . | .
N=c1ncn(C2OC(CO)C(O)C2O)c2nc(Br)[nH]c12 (stereo not given) | . | . | . | . | . | 15 | . | .
CCCc1cc2c(=O)c(-c3ccc4c(c3)OCCO4)c(C)oc2cc1OS(C)(=O)=O | 24 | 3 | ? | 2.2µM* | ? | ? | 11µM* | -33%
CCOc1cccc(C2C(C(=O)c3ccc(C)o3)=C(O)C(=O)N2CCCn2ccnc2)c1 (stereo not given) | . | . | 0% | 3% | -6% | -14 | . | .
